{"source": "PubChem BioAssay", "note": "Activity calls are given as the source filed them. No rule for the calls is given here. Where a SMILES comes first, the peptide text is derived from it. The star is where a group is joined. Boc = CC(C)(C)OC(=O)*", "data": [{"target": "Pantothenate synthetase (Mycobacterium tuberculosis (strain ATCC 25618 / H37Rv)) (UniProt P9WIL5)", "sequence (P9WIL5 whole entry, looked up)": "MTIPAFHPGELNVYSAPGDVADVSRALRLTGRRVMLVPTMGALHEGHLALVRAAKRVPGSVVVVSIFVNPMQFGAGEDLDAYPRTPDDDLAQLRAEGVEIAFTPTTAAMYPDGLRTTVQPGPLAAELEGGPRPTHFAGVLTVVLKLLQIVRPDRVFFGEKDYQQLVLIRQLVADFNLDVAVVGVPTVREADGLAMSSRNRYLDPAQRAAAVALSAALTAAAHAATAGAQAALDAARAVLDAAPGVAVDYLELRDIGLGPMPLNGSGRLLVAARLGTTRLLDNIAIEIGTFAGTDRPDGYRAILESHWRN", "experiment": "Recombinant Mtb pantothenate synthetase (PanC) inhibitors, coupled enzyme, confirmatory (AID 375);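 also: 0% = full reaction with vehicle and 100% = no enzyme background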", "settings": "coupled enzyme assay; at 10 µM, hits give high values", "values": [{"smiles": "CCOC(=O)C(C)n1cnc2c(nnn2Cc2ccc(C)cc2)c1=O", "note": "(stereo not given)", "inhibition": "0% (inactive)"}, {"smiles": "Cc1ccc2nc(NC(=O)CN(C)S(=O)(=O)c3cccc4nsnc34)sc2c1", "inhibition": "0% (inactive)"}, {"smiles": "CC(C)Cn1c(N)c(C(=O)NCc2cccs2)c2nc3ccccc3nc21", "inhibition": "1% (inactive)"}, {"smiles": "CCOc1ccccc1NC(=O)NC1CCN(CC(=O)Nc2ccc3c(c2)OCCO3)CC1", "inhibition": "0% (inactive)"}, {"smiles": "CC(C)(C)OC(=O)N1CCCC1C(=O)NC(Cc1ccccc1)C(=O)O", "note": "(stereo not drawn) (Boc-Pro-Phe-OH; configuration not given here)", "inhibition": "4% (inactive)"}, {"smiles": "C/C(N)=C(/C#N)C(=O)COC(=O)c1cc(S(=O)(=O)N2CCCCC2)ccc1C", "inhibition": "0% (inactive)"}, {"smiles": "COc1cc(S(=O)(=O)N2CCC(N3CCCCC3)CC2)ccc1-n1cnnn1", "inhibition": "3% (inactive)"}, {"smiles": "CCN(CC)Cc1nc2c(c(=O)[nH]1)C1(CCCCC1)Cc1ccccc1-2", "inhibition": "3% (inactive)"}, {"smiles": "COc1ccc(NC(=O)c2cc(C3CC3)on2)c(OC)c1", "inhibition": "0% (inactive)"}, {"smiles": "CC(C)(C)Nc1nc(OCC(F)(F)F)nc(OCC(F)(F)F)n1", "inhibition": "0% (inactive)"}, {"smiles": "CC(=O)N1C(=O)C2(C(C#N)=C(N)Oc3cc(C)oc(=O)c32)c2ccccc21", "note": "(stereo not given)", "inhibition": "0% (inactive)"}, {"smiles": "CCOc1ccc(Cn2nnc(C(=O)Nc3ccc(OC)cc3OC)c2N)cc1", "inhibition": "0% (inactive)"}, {"smiles": "O=C(C1CCCN(S(=O)(=O)c2ccc(Br)s2)C1)N1CCCCCC1", "note": "(stereo not given)", "inhibition": "0% (inactive)"}, {"smiles": "COc1ccc(C2C(C(=O)c3sc(C)nc3C)=C(O)C(=O)N2CCN2CCOCC2)cc1", "note": "(stereo not given)", "inhibition": "0% (inactive)"}, {"smiles": "CCCS(=O)(=O)C(=C1Nc2ccccc2N1)S(=O)(=O)CCC", "inhibition": "1% (inactive)"}, {"smiles": "CCc1nnc(NC(=O)c2ccc(COc3ccccc3)o2)s1", "inhibition": "6% (inactive)"}, {"smiles": "CN1CCN(Cc2nc3c(c(=O)[nH]c(=O)n3C)n2CCc2ccccc2)CC1", "inhibition": "0% (inactive)"}, {"smiles": "COc1ccc(C)cc1NC(=O)CCN1CCCC1", "inhibition": "0% (inactive)"}, {"smiles": "O=C(Nc1ccncc1)C1CCCN(S(=O)(=O)c2cccc3cccnc23)C1", "note": "(stereo not given)", "inhibition": "0% (inactive)"}, {"smiles": "COCCOC(=O)C1=C(C)NC(=O)CC1c1cc2c(cc1Br)OCO2", "note": "(stereo not given)", "inhibition": "1% (inactive)"}, {"smiles": "CCOc1ccc2[nH]c(=O)c(CN(Cc3nnnn3CCc3ccccc3)CC3CCCO3)cc2c1", "note": "(stereo not given)", "inhibition": "0% (inactive)"}, {"smiles": "Cc1ccccc1Cn1c(=O)c2c(nc3n2CCCN3Cc2ccccc2)n(C)c1=O", "inhibition": "0% (inactive)"}, {"smiles": "COc1cc(NS(=O)(=O)c2ccc(N)cc2)ncn1", "inhibition": "0% (inactive)"}, {"smiles": "C=CCn1c(SCC(=O)Nc2ccccc2OC)nnc1-c1ccco1", "inhibition": "4% (inactive)"}, {"smiles": "CC(=O)Nc1ccc(S(=O)(=O)NCc2cn3c(C)csc3n2)cc1", "inhibition": "0% (inactive)"}, {"smiles": "CCN(c1ccc2c(c1)OCO2)S(=O)(=O)c1cc(Br)cc2c1N(C(=O)C1CC1)CC2", "inhibition": "0% (inactive)"}, {"smiles": "COc1ccc(-c2cc3nc(C)c(CCC(=O)NCc4ccco4)c(C)n3n2)c(OC)c1", "inhibition": "0% (inactive)"}, {"smiles": "Cc1c(Cl)cccc1NC(=O)CCN1CCCCCC1", "inhibition": "0% (inactive)"}, {"smiles": "CCOc1ccccc1OCC(=O)Nc1nnc(COC)s1", "inhibition": "4% (inactive)"}, {"smiles": "CCSc1nc(C)nc2c1oc1ccccc12", "inhibition": "0% (inactive)"}, {"smiles": "COc1ccc(Cl)c(N2CCN(CCCNC(=O)Nc3ccc(C)cc3)CC2)c1", "inhibition": "0% (inactive)"}, {"smiles": "CCC(c1nnc(SCC(=O)Nc2ccc(C(=O)Nc3ccccc3OC)cc2)o1)N(C)C", "note": "(stereo not given)", "inhibition": "0% (inactive)"}, {"smiles": "COc1ccc(OCCC(=O)NCc2ccccc2)cc1", "inhibition": "0% (inactive)"}, {"smiles": "c1ccc2c(CC3=NCCN3)cccc2c1", "inhibition": "0% (inactive)"}, {"smiles": "Cc1cc(C)c2c(=O)n(CC(=O)N3CCC(Cc4ccccc4)CC3)sc2n1", "inhibition": "0% (inactive)"}, {"smiles": "CCOC(=O)CNc1ccc2c(c1)OCO2", "inhibition": "0% (inactive)"}, {"smiles": "Cc1nc(SCCC(=O)O)c2ccccc2n1", "inhibition": "6% (inactive)"}, {"smiles": "CCC(C)C(NC(=O)OC(C)(C)C)C(=O)NC(CC(C)C)C(N)=O", "note": "(stereo not drawn) (Boc-Ile-Leu-NH2; configuration not given here)", "inhibition": "0% (inactive)"}, {"smiles": "COc1ccc(OC)c(NC(=O)CCNS(=O)(=O)c2cccs2)c1", "inhibition": "0% (inactive)"}, {"smiles": "O=C1c2ccccc2C(=O)N1CC(O)Cn1nnc2ccccc21", "note": "(stereo not given)", "inhibition": "0% (inactive)"}]}]}
